Measured values published in PubChem BioAssay (NCATS).
Inconclusive results are not listed. Where a call stands in place of a potency, no number is given. Calls of active or inactive are those of the source. Calls come from the whole dose curve; as a rule, active = well fitted cell-killing curve with a large enough effect; inconclusive = small, poorly fitted or top-dose-only effect; inactive = flat fitted curve, though single readings scatter.

Test: Quantitative highthroughput screen to assess conditional lethalithy of P12 Ichikawa cells grown in RPMI1640 with untreated serum (RPMI+s) (AID 1963881); note: nearly all actives have a fitted effect of over 35% in size
Conditions: ATP luminescence, 48 h; Potency: viability; series mostly up to 45.8 µM
Source text: Assay Provider: Jason Cantor Ph.D.
Department of Biochemistry
University of Wisconsin-Madison, Madison, WI, USA
Chemical screening studies have identified drug sensitivities across hundreds of cancer cell lines but most putative therapeutics fail to translate. Discovery and development of drug candidates in models that more accurately reflect nutrient levels in human blood is a major challenge. Here we performed high-throughput screens in conventional versus Human Plasma-Like Medium (HPLM) to identify compounds that were "missed" when screening using the artificial culture condition. Sets of conditional anticancer compounds spanned phases of clinical development and included non-oncology drugs were assessed. […] We also traced conditional phenotypes for several chemotherapeutics to availability of HPLM-specific metabolites and confirmed others for compounds whose reported targets are encoded by nonessential genes. Our findings establish generalizable strategies for exploiting conditional lethality in HPLM to reveal therapeutic candidates and mechanisms of action in cancer cells.
Described herein are the results of each viability screens against three cell lines: NOMO1 (an acute myeloid leukemia cell line); P12-Ichikawa (a T-cell acute lymphoblastic leukemia); and SEM (a B-cell ALL). Each assay was screened using 3 different cell culture media: homemade human plasma-Like medium with 10% dialyzed fetal bovine serum (HPLM+ds); RPMI1640 with 10% untreated FBS and 5mM glucose (RPMI+s); and RPMI1640 with 10% dialyzed fetal bovine serum and 5 mM glucose (RPMI+ds).
PROTOCOL TABLE (as described by Inglese J, Shamu CE and Guy RK. 2007)
SEQUENCE No. (e.g., 1, 2, 3, etc.); […] (e.g., Cells, Incubation, Reagent, etc.); VALUE and DESCRIPTION.
1; Cells; 5 uL; white, solid bottom 1536-well Greiner assay plate.
2; Compounds; 23 nL; Kalypsis pin tool (Wako USA) equipped with a 1536-well pin head to transfer to the assay plates.
3; Incubation; 48 hours; 37C incubation.
4; Reagent; 3 uL; CellTiter Glo (Promega).
5; Incubation; 5 min, room temperature
6; Detection; Luminescence, Viewlux PerkinElmer.
NOTES (numbers refer to Sequence numbers above)
1. Briefly, 5 ul of cell reagent was dispensed using a Multidrop Combi Dispenser. The NOMO1 and SEM cells were plated at 500 cells/well and the P12-Ichikawa line at 1000 cells/well.
2. After seeding the cells, 23 nL of MIPE 4.1 library compounds (in DMSO) were added to each plate using a Kalypsys 1536 Pintool dispenser. Bortezomib at final concentration of […] and DMSO were added to each plate as positive and negative controls respectively. For each screen, MIPE 4.1 compounds were added over an eleven-point concentration range […] in 3-fold dilutions.
3. Each plate was covered with a stainless steel gasketed lid to prevent evaporation and incubated for 48 hour at 37C, 95% relative humidity, and 5% CO2.
4-5. Three microliter CellTilter-GloTM luminescent substrate mix (Promega) reagent was added to the assay plate and incubated at room temperature for 5 min.
6. The luminescence signal was measured using a ViewLux (PerkinElmer) multiplate reader with a 2 second exposure time per plate. Data for each compound were normalized as percent viability such that measurements for DMSO and the empty well controls in each plate were defined as 100% and 0%, respectively.
Potency is the fitted concentration of half-maximal effect.

Structure (SMILES)	Potency
COc1cc2c(cc1OC)CN(CCc1ccc(NC(=O)c3cccc4c(=O)c5cccc(OC)c5[nH]c34)cc1)CC2	3.72 µM (active)
COc1cc(C(C)C)c(Oc2cnc(NC(CO)CO)nc2N)cc1I	inactive
O=C(O)C[C@H](O)C[C@H](O)C=Cc1c(C2CC2)nc2ccccc2c1-c1ccc(F)cc1	3.72 µM (active)
N#CC(=C(N)Sc1ccc(N)cc1)c1ccccc1C(F)(F)F	2.96 µM (active)
CC(=O)O[C@H]1C[C@@H]2CC[C@H]3[C@H]4C[C@H]([N+]5(C)CCCCC5)[C@@H](OC(C)=O)[C@@]4(C)CC[C@@H]3[C@@]2(C)C[C@H]1N1CCCCC1	inactive
COc1cc(Nc2ncc(F)c(Nc3ccc4c(n3)NC(=O)C(C)(C)O4)n2)cc(OC)c1OC	5.26 µM (active)
CNC(=O)c1ccc(Nc2cc(Nc3ccccc3S(=O)(=O)C(C)C)c3cc[nH]c3n2)nc1	1.87 µM (active)
O=c1cc(N2CCOCC2)oc2c(-c3cccc4c3sc3ccccc34)cccc12	inactive
O=C(NCCS(=O)(=O)c1ccc(C(F)(F)F)cn1)c1ccc(Cl)cc1	inactive
CCC=CC[C@H]1C(=O)CC[C@@H]1CC(=O)OC	inactive
CCCCC(F)(F)[C@@]1(O)CC[C@H]2[C@H](CC(=O)[C@@H]2CCCCCCC(=O)O)O1	inactive
CC(C)(C)C(=O)OCOP(=O)(COCCn1cnc2c(N)ncnc21)OCOC(=O)C(C)(C)C	0.332 µM (active)
CC1(C)C(=O)N(CCN2CCC(C(=O)c3ccc(F)cc3)CC2)c2ccccc21	inactive
Nc1cc(C(F)(F)F)c(-c2cc(N3CCOCC3)nc(N3CCOCC3)n2)cn1	1.66 µM (active)
O=C(OCC#CCSc1nnc(-c2cccc3ccccc23)o1)c1cc2ccccc2s1	inactive
Cc1cc(=O)oc2cc(O)ccc12	inactive
COc1ccc(S(=O)(=O)Nc2cccnc2Nc2ccc(O)cc2)cc1	3.32 µM (active)
COc1cc2nccc(Oc3ccc(NC(=O)NC4CC4)c(Cl)c3)c2cc1C(N)=O	20.9 µM (active)
O=C(CCCCCCC(=O)Nc1ccc([C@H]2O[C@@H](CSc3nc(-c4ccccc4)c(-c4ccccc4)o3)C[C@@H](c3ccc(CO)cc3)O2)cc1)NO	4.69 µM (active)
O=C(Nc1ccccc1-c1cn2c(CN3CCNCC3)csc2n1)c1cnc2ccccc2n1	26.4 µM (active)

Structure (SMILES)	Potency
CN(C)N=Nc1nc[nH]c1C(N)=O	2.09 µM (active)
CCCC(CCC)C(=O)O	inactive
Nc1nc(OCc2ccccc2)c2[nH]cnc2n1	inactive
CC[C@H](CO)Nc1nc(NCc2ccccc2)c2ncn(C(C)C)c2n1	inactive
NCc1c[nH]c(=S)n1[C@H]1CCc2c(F)cc(F)cc2C1	inactive
Cc1cc(C(C)(C)C)c(O)c(C)c1CC1=NCCN1	10.5 µM (active)
COc1ccc2c(c1)c(CC(=O)OCC(=O)O)c(C)n2C(=O)c1ccc(Cl)cc1	inactive
CO[C@@H]1[C@@H](O)[C@H](O)[C@@H](n2c3c(Cl)cccc3c3c4c(c5c6cccc(Cl)c6[nH]c5c32)C(=O)NC4=O)O[C@@H]1CO	0.235 µM (active)
CCOc1cc2c(c(F)c1OCC)C(=N)N(CC(=O)c1cc(N3CCOCC3)c(OC)c(C(C)(C)C)c1)C2	inactive
CC(C)C(C)C=CC(C)C1CCC2C3=CC=C4CC(O)CCC4(C)C3CCC21C (stereo not given)	inactive
CC(C)C(=O)Oc1ccc(CO)cc1[C@H](CCN(C(C)C)C(C)C)c1ccccc1	inactive
O=C(O)C1=NC(C(=O)O)CC(C=CN2c3cc(O)c(OC4OC(CO)C(O)C(O)C4O)cc3CC2C(=O)O)=C1 (stereo not given)	inactive
Clc1cccc(-n2nnnc2NCc2ccccc2Oc2ccccn2)c1Cl	inactive
CN(C)CC(C)(C)CNc1nn2c(-c3ccccc3)nnc2cc1C1CCC1	16.6 µM (active)
c1ccc([C@H]2CN3CCSC3=N2)cc1	inactive
NC(=O)c1cccc(N)c1	inactive
CCN1C[C@H](C)n2c(c(O)c3c(=O)n(Cc4ccc(F)c(Cl)c4)nc(C(=O)NC)c32)C1=O	inactive
N[C@@H](Cc1c[nH]c2ccc(O)cc12)C(=O)O	inactive
NS(=O)(=O)c1cc(Cl)c(Cl)c(S(N)(=O)=O)c1	inactive
O=C(Nc1cccc2c(=O)cc(-c3nn[nH]n3)oc12)c1ccc(OCCCCc2ccccc2)cc1	18.7 µM (active)
